Eya2 inh – qHTS Assay for Inhibitors of the Phosphatase Activity of Eya2 | 0.006% of 330,000 active | Protein phosphatase EYA2 (Homo sapiens), O00167 | Potency, µM (series often up to 76.9 µM), most hits filed as inhibitors | recombinant Eya2, OMFP fluorescence dephosphorylation (OMFP is methylfluorescein phosphate) | AID 488837, 2010
Target sequence (O00167 whole entry, looked up): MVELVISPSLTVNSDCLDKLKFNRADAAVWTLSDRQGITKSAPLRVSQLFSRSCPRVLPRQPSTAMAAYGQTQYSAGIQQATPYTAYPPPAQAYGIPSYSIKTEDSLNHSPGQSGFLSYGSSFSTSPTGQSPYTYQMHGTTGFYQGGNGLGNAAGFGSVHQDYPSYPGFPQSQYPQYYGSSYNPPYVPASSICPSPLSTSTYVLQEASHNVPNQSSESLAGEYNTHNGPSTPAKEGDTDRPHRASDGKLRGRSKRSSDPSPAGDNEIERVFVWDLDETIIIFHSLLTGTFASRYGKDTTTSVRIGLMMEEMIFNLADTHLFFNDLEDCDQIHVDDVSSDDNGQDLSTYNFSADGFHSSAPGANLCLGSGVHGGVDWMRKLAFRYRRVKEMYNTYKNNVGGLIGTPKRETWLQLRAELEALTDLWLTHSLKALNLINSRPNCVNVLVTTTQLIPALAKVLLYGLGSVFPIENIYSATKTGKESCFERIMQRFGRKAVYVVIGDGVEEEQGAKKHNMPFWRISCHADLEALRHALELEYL
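Eya2 protein (added as 0.2 uM solution) was preincubated with compound for 10 min at ambient temperature in 50 mM HEPES pH 7.5, 50 mM NaCl, 5 uM MgCl2, 0.05% BSA, 1 mM DTT. OMFP (added at 50 uM) then reacted 10 min; fluorescence read at 485/525 nm.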
IDH1 R132H inh – qHTS for Inhibitors of mutant isocitrate dehydrogenase 1 (IDH1): qHTS; 0.093% of 390,000 active; IDH1-R132H enzyme, NADPH consumption, diaphorase/resazurin fluorescence; Potency, µM (top dose mostly 76.6 µM), actives largely listed as inhibitors; AID 602179, 2012; further: nearly all actives have a fitted effect of over 65% in size
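IDH1-R132H (0.5 ug/mL dispensed) in pH 7.5 Tris buffer was preincubated 30 min with compound, then given a substrate mix of 0.016 mM NADPH and 2 mM alpha-KG for 80 min at room temperature; remaining NADPH was read by diaphorase/resazurin fluorescence.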
RGS4 inh – Inhibitors of Regulator of G Protein Signaling (RGS) 4: qHTS; Regulator of G-protein signaling 4 (Homo sapiens), P49798; 0.039% of 390,000 active; AID 504845, 2011; Potency, µM (top dose mostly 114 µM), actives largely listed as inhibitors; Transcreener GDP fluorescence polarization, RGS4-accelerated GTP hydrolysis; further: nearly all actives have a fitted effect of over 75% in size
Target sequence (P49798 whole entry, looked up): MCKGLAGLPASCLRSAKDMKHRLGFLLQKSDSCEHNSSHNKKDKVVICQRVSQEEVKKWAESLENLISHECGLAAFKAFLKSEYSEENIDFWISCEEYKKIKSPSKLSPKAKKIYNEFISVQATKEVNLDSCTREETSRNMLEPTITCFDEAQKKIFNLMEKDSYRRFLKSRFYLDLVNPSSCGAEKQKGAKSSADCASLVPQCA
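MLSMR compounds (23 nl, pin-transferred) preincubated 10 min at room temperature with a 500nM (2x) first reagent, then RGS4 at 900nM (2x) plus Transcreener GDP mix added; fluorescence polarization (620/688 nm) read before and after 90 min at 30 °C.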
TrxR1 inh – qHTS Assay for Inhibitors of Mammalian Selenoprotein Thioredoxin Reductase 1 (TrxR1): qHTS; 1% of 390,000 active; recombinant rTrxR1, NADPH fluorescence consumption, selenite substrate; Potency, µM (top dose mostly 114 µM), hits mostly inhibitors; Thioredoxin reductase 1, cytoplasmic (Rattus norvegicus), O89049; AID 588453, 2011; further: nearly all actives have a fitted effect of over 65% in size
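Rat TrxR1 (90 nM in the dispensed reagent) was pre-reduced with 400 uM NADPH for 5 min at room temperature, then incubated with compound for 15 min. After 400 uM selenite was added, NADPH fluorescence (Ex 340/Em 450 nm) was followed for 8 min.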
TrxR1 substrate – qHTS Assay for Substrates of Mammalian Selenoprotein Thioredoxin Reductase 1 (TrxR1): qHTS; Thioredoxin reductase 1, cytoplasmic (Rattus norvegicus), O89049; purified TrxR1 substrate turnover, NADPH consumption readout; Potency, µM (titrated, usually from 114 µM); 0.01% of 390,000 active; AID 588456, 2011; further: nearly all actives have a fitted effect of over 50% in size
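Rat TrxR1, dispensed at 90 nM, was prereduced with 400 uM NADPH (final) for 5 min at ~22 deg C, then incubated with compound 15 min before 400 uM selenite. A first-read NADPH fluorescence drop versus no-compound background flagged substrates.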
Each line names hits and unclear results; the compound was inactive in the other large screens; ! = repeats disagree. This is a sample that favours compounds with a hit; in the whole collection about 1.1% have one here. The call rests on the fitted dose curve; in most records, active means well fitted curve in the direction sought with a large enough effect; inconclusive means small, poorly fitted or top-dose-only effect, or another doubt; inactive means no such curve, though single readings can be large; an effect the other way counts as inactive or inconclusive.

Cc1ccc2nc(/C(C#N)=C\c3ccc(N4CCOCC4)o3)[nH]c2c1	Eya2 inh inconclusive, RGS4 inh inconclusive, TrxR1 inh 13µM
COC(=O)C1=C(O)/C(=C\c2cc(C)n(-c3ccccc3F)c2C)N=C1C	TrxR1 inh 16µM
O=c1[nH]c(Sc2ccc([N+](=O)[O-])cc2[N+](=O)[O-])nc2ccccc12	TrxR1 inh 3.2µM (no result: Eya2 inh)
Cc1[nH]nc2c1C(c1ccc(F)cc1)C(C#N)=C(N)O2 (stereo unspecified)	none
Cc1ccc(SCc2[nH]nc3c2C(c2cccnc2)C(C#N)=C(N)O3)cc1 (stereo unspecified)	none
O=C(O)c1cccc(Oc2ncnc3sc4c(c23)CCCC4)c1	none
Cc1ccccc1NC1=CC(=O)CC(C)(C)C1	none
CC(=O)c1ccc2noc(-c3ccc(C)cc3)c2c1	RGS4 inh inconclusive, TrxR1 inh 7.08µM
CCN(C(=O)C(C)N1C(=O)/C(=C/c2ccco2)SC1=S)C1CCS(=O)(=O)C1 (stereo unspecified)	RGS4 inh inconclusive
CCCC[n+]1ccn(-c2nc3c([N+](=O)[O-])cccc3n2C)c1	none
COc1ccc2[nH]cc(CC(N)C(=O)O)c2c1 (stereo unspecified)	none (no result: Eya2 inh, IDH1 R132H inh, TrxR1 inh, TrxR1 substrate)
O=C(CCl)Nc1ccc(S(=O)(=O)NC2=NCCCCC2)cc1	none
COC(=O)c1ccc(C(=O)OC)c(NC(=O)/C=C/C(=O)O)c1	TrxR1 inh 44.7µM
O=[N+]([O-])c1cc(S(=O)(=O)N2CCCCCC2)ccc1F	IDH1 R132H inh 46.5µM, TrxR1 inh 31.6µM
CCC(O)(CC)C(=O)NN(C(=O)CCl)c1ccccc1	TrxR1 inh inconclusive
CC(C)NC(=O)c1cc(-c2ccco2)nn1-c1ccc(Cl)cc1	RGS4 inh inconclusive, TrxR1 inh 20µM
O=C(c1cc(-c2ccco2)nn1-c1cccc(Cl)c1)N1CCCCC1	RGS4 inh inconclusive, TrxR1 inh 14µM
Cc1cc(-c2cc(-c3ccc(Cl)cc3)nc(N)c2C#N)co1	RGS4 inh inconclusive, TrxR1 inh inconclusive
CCCc1ccc(OCc2ccccc2)c2c(=O)cc(C(=O)OCC)oc12	none
O=c1[nH]c(/C=C/c2ccccc2Cl)c([N+](=O)[O-])c(=O)[nH]1	RGS4 inh inconclusive
O=C(O)c1ccc2oc(=O)c(S(=O)(=O)c3ccccc3)cc2c1	none
O=C(CNS(=O)(=O)c1ccc(Cl)cc1)NC1CCCCC1	none
O=C1S/C(=C/c2ccc(N3CCOCC3)o2)C(=O)N1Cc1c(F)cccc1Cl	RGS4 inh inconclusive, TrxR1 inh 8.9µM
CCOc1cccc(C2C(C#N)=C(N)Oc3cc(C)[nH]c(=O)c32)c1OCC (stereo unspecified)	Eya2 inh inconclusive
Cc1ccc(/C=C2\C(=O)NC(=O)N2C)o1	RGS4 inh inconclusive, TrxR1 inh 50µM
COc1ccccc1-c1nc(S(=O)(=O)c2ccccc2)c(N2CCCCC2)o1	RGS4 inh inconclusive, TrxR1 inh 0.891µM
CCOc1ccc(N2C(=O)CC(N3CCN(c4ccc(Cl)cc4)CC3)C2=O)cc1 (stereo unspecified)	TrxR1 inh 39.8µM
Cc1nnc(SCC2=C(C(=O)O)N3C(=O)C(NC(=O)COc4ccc(F)cc4)C3SC2)s1 (stereo unspecified)	RGS4 inh inconclusive, TrxR1 inh 4µM
CCOC(=O)c1c(NC(=O)C2=C(C)NC(=S)NC2c2ccc(CC)cc2)sc(C)c1C (stereo unspecified)	none (no result: IDH1 R132H inh, RGS4 inh, TrxR1 inh, TrxR1 substrate)
Cc1ccc(N(NC(=O)C(O)(c2ccccc2)c2ccccc2)C(=O)CCl)cc1	TrxR1 inh 7.1µM
CCOC(=O)c1c(N2C(=O)C3C4C=CC(O4)C3C2=O)sc2c1CCCC2 (stereo unspecified)	RGS4 inh inconclusive, TrxR1 inh 13µM (no result: Eya2 inh)
Cc1oc(-c2ccc(Cl)cc2)cc1C(=O)NC1CCN(Cc2ccccc2)CC1	none
N[C@@H](Cc1c[nH]c2ccc(O)cc12)C(=O)O	RGS4 inh 24µM!, TrxR1 inh inconclusive
CS(=O)(=O)c1ccc(C(=O)NCCN2C(=O)S/C(=C\c3cccnc3)C2=O)cc1[N+](=O)[O-]	TrxR1 inh 18µM
Cc1c2ccccc2cc[n+]1CCCS(=O)(=O)[O-]	none
Nc1ncnc2c1ncn2[C@@H]1O[C@H](COP(=O)(O)OP(=O)(O)OP(=O)(O)OP(=O)(O)OC[C@@H]2O[C@H](n3cnc4c(N)ncnc43)[C@@H](O)[C@H]2O)[C@@H](O)[C@H]1O	RGS4 inh 3µM (no result: IDH1 R132H inh)
CCCCCCCCCCCCCCCCCCOC[C@H](COP(=O)([O-])OCC[N+](C)(C)C)OC	Eya2 inh 25µM, RGS4 inh inconclusive, TrxR1 substrate inconclusive (no result: IDH1 R132H inh)
O=C(COC(=O)c1ccc([N+](=O)[O-])o1)Nc1ccc(F)cc1	TrxR1 inh 25µM
CCCNC(=O)COC(=O)c1ccccc1C(=O)c1ccc(Cl)c([N+](=O)[O-])c1	TrxR1 inh 50µM
O=C(CCCOc1ccc(Cl)cc1Cl)N/N=C\C1CCCCC1	none
CCN(CC)c1ccc(/C=N/Nc2cccc(C)c2)c(O)c1	TrxR1 inh 22.4µM
COc1ccc(NS(=O)(=O)c2cccc(C(=O)NNC(=O)COc3ccccc3)c2)cc1	none
Cc1cc(Cl)n2c(nc3cc(F)c(F)cc32)c1C#N	RGS4 inh inconclusive, TrxR1 inh 6.3µM
COc1ccc(/C(C)=N/Nc2nc(C)c(C(C)=O)s2)cc1	none
O=C(CC(Nc1cccc(Cl)c1Cl)C(=O)OCC(=O)c1cccs1)c1ccccc1 (stereo unspecified)	TrxR1 inh inconclusive
Cc1occc1C(=O)N/N=C/C(Br)=C/c1ccccc1	none
O=C(Cc1ccccc1)Nc1sc2c(c1C(=O)Nc1ccc(Cl)cc1)CCCC2	none (no result: Eya2 inh)
Cc1ccc(Sc2cc(NCCCO)c([N+](=O)[O-])c3nonc23)cc1	TrxR1 inh 12.6µM
CCOC(=O)[C@H]1[C@H]2COc3ccc(C)cc3[C@@H]2N2C(=O)CN(Cc3ccco3)C(=O)[C@@]12C	TrxR1 inh 56µM
O=C1N=C(N2CCOCC2)S/C1=C/c1ccc(-c2ccccc2Cl)o1	none
COc1ccccc1N1C(=O)CC(Sc2n[nH]c(-c3cccc(C)c3)n2)C1=O (stereo unspecified)	RGS4 inh inconclusive, TrxR1 inh 1.6µM
O=C(NNC(=O)C1CCN(S(=O)(=O)c2ccc(Cl)cc2)CC1)c1ccncc1	none
CN(Cc1ccc(Cl)cc1Cl)C(=O)C1CSC2(C)CCC(=O)N12 (stereo unspecified)	none (no result: Eya2 inh, RGS4 inh, TrxR1 inh, TrxR1 substrate)
COC(C/C=C\[C@H](O)[C@H](C)OCc1ccccc1)OC	none (no result: Eya2 inh)
